# Data published in PubChem BioAssay (NCI).
# “And” between values parts separate entries of the source, which are not always exact repeats. Equal entries are not always repeated. This is part of a sample that, as a whole, favours compounds with a hit. Of some 83,000 tested, about 20% had one in any assay.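 Assay: single dose, 48 h. Readout: percent growth (0 = no net growth; negative = cell death). Active: <10.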 The source made the active and inactive calls. Starred links: 1 amine or outer side, 2 acyl side, 3 side chain; linkers in the order of their positions; H or OH if unused. Positions of bridges follow the written chain, without caps; N, C: chain ends. Non-standard residues stand in square brackets, D forms with d. Residues, ends and D or L forms follow the SMILES beside them. Chains are numbered I, II in the order given. Actinocin(9to1) = Cc1c2oc3c(C)ccc(C(=O)[*:1])c3nc-2c(C(=O)[*:2])c(N)c1=O; aThr = C[C@H](O)[C@H](N)C(=O)O; NMeV = CN[C@H](C(=O)O)C(C)C; Sar = CNCC(=O)O
# Test system: COLO 205 colon
# Experiment: NCI-60 one-dose screen, 48 h (100 = growth as untreated, 0 = no growth, -100 = all killed)
# Settings: 10 µM
row,Structure (SMILES),growth
1,CN(C)CCC(=O)c1c[nH]c2ccccc12,111% (inactive)
2,N#C/C(=C1C=C/C(=N\O)C(Cl)=C\1)c1ccccc1,38.3% (inactive)
3,S=c1[nH]nc(Cc2ccccc2)c(=S)[nH]1,106% (inactive)
4,Cc1cnc(/C=N\NC(N)=S)c2cccc(N)c12,15.1% (inactive)
5,CCCCCCCCCCCCCCCCCN,99.8% (inactive)
6,Cc1cc(NCCCN(C)C)c2ccc3c(ccc4c(NCCCN(C)C)cc(C)nc43)c2n1,-82.8% (active)
7,COc1cc(C(C)(C)C)cc(OC)c1C(O)(c1c(OC)cc(C(C)(C)C)cc1OC)c1c(OC)cc(C(C)(C)C)cc1OC,-89.2% (active)
8,O=c1[nH]cc(F)c(=O)[nH]1,51.4% (inactive) and 39.4% (inactive)
9,Nc1ccc2cc(Br)c3ccccc3c2c1,115% (inactive)
10,BrC/C=C/C[P+](c1ccccc1)(c1ccccc1)c1ccccc1,16.5% (inactive)
11,O=C(/C(=C/c1ccccc1)CBr)c1ccccc1,92.6% (inactive)
12,"Cc1c2oc3c(C)ccc(C(=O)N[C@@H]4C(=O)N[C@H](C(C)C)C(=O)N5CCC[C@H]5C(=O)N(C)CC(=O)N(C)[C@@H](C(C)C)C(=O)O[C@H]4C)c3nc-2c(C(=O)N[C@@H]2C(=O)N[C@H](C(C)C)C(=O)N3CCC[C@H]3C(=O)N(C)CC(=O)N(C)[C@@H](C(C)C)C(=O)O[C@H]2C)c(N)c1=O (I: [aThr][dV]P[Sar][NMeV] / II: [aThr][dV]P[Sar][NMeV]; ester I:1-I:C, II:1-II:C; linker I:N-II:N via Actinocin(9to1))",-56.7% (active)
13,CSc1ccc2c(c1)C(N1CCN(C)CC1)Cc1ccccc1S2 (stereo not given),-75.1% (active)
14,CN1CCN(c2ccc3nc(-c4ccc5nc(-c6ccc(O)cc6)[nH]c5c4)[nH]c3c2)CC1,72% (inactive)

# Test system: DU-145 prostate
# Experiment: as above
# Settings: 10 µM
row,Structure (SMILES),growth
1,CN(C)CCC(=O)c1c[nH]c2ccccc12,111% (inactive)
2,N#C/C(=C1C=C/C(=N\O)C(Cl)=C\1)c1ccccc1,40.2% (inactive)
3,S=c1[nH]nc(Cc2ccccc2)c(=S)[nH]1,100% (inactive)
4,Cc1cnc(/C=N\NC(N)=S)c2cccc(N)c12,-15.6% (active)
5,CCCCCCCCCCCCCCCCCN,114% (inactive)
6,Cc1cc(NCCCN(C)C)c2ccc3c(ccc4c(NCCCN(C)C)cc(C)nc43)c2n1,-92.6% (active)
7,COc1cc(C(C)(C)C)cc(OC)c1C(O)(c1c(OC)cc(C(C)(C)C)cc1OC)c1c(OC)cc(C(C)(C)C)cc1OC,-100% (active)
8,O=c1[nH]cc(F)c(=O)[nH]1,57.4% (inactive) and 65.3% (inactive)
9,Nc1ccc2cc(Br)c3ccccc3c2c1,61.8% (inactive)
10,BrC/C=C/C[P+](c1ccccc1)(c1ccccc1)c1ccccc1,39.7% (inactive)
11,O=C(/C(=C/c1ccccc1)CBr)c1ccccc1,87.6% (inactive)
12,"Cc1c2oc3c(C)ccc(C(=O)N[C@@H]4C(=O)N[C@H](C(C)C)C(=O)N5CCC[C@H]5C(=O)N(C)CC(=O)N(C)[C@@H](C(C)C)C(=O)O[C@H]4C)c3nc-2c(C(=O)N[C@@H]2C(=O)N[C@H](C(C)C)C(=O)N3CCC[C@H]3C(=O)N(C)CC(=O)N(C)[C@@H](C(C)C)C(=O)O[C@H]2C)c(N)c1=O (I: [aThr][dV]P[Sar][NMeV] / II: [aThr][dV]P[Sar][NMeV]; ester I:1-I:C, II:1-II:C; linker I:N-II:N via Actinocin(9to1))",-30.5% (active)
13,CSc1ccc2c(c1)C(N1CCN(C)CC1)Cc1ccccc1S2 (stereo not given),34% (inactive)
14,CN1CCN(c2ccc3nc(-c4ccc5nc(-c6ccc(O)cc6)[nH]c5c4)[nH]c3c2)CC1,84.5% (inactive)

# Test system: K-562 leukemia
# Experiment: as above
# Settings: 10 µM
row,Structure (SMILES),growth
1,N#C/C(=C1C=C/C(=N\O)C(Cl)=C\1)c1ccccc1,20.9% (inactive)
2,S=c1[nH]nc(Cc2ccccc2)c(=S)[nH]1,94.6% (inactive)
3,Cc1cnc(/C=N\NC(N)=S)c2cccc(N)c12,30.6% (inactive)
4,CCCCCCCCCCCCCCCCCN,103% (inactive)
5,Cc1cc(NCCCN(C)C)c2ccc3c(ccc4c(NCCCN(C)C)cc(C)nc43)c2n1,-52.9% (active)
6,COc1cc(C(C)(C)C)cc(OC)c1C(O)(c1c(OC)cc(C(C)(C)C)cc1OC)c1c(OC)cc(C(C)(C)C)cc1OC,-89.4% (active)
7,O=c1[nH]cc(F)c(=O)[nH]1,64.6% (inactive) and 69.4% (inactive)
8,Nc1ccc2cc(Br)c3ccccc3c2c1,31.7% (inactive)
9,BrC/C=C/C[P+](c1ccccc1)(c1ccccc1)c1ccccc1,17.5% (inactive)
10,O=C(/C(=C/c1ccccc1)CBr)c1ccccc1,9.75% (active)
11,"Cc1c2oc3c(C)ccc(C(=O)N[C@@H]4C(=O)N[C@H](C(C)C)C(=O)N5CCC[C@H]5C(=O)N(C)CC(=O)N(C)[C@@H](C(C)C)C(=O)O[C@H]4C)c3nc-2c(C(=O)N[C@@H]2C(=O)N[C@H](C(C)C)C(=O)N3CCC[C@H]3C(=O)N(C)CC(=O)N(C)[C@@H](C(C)C)C(=O)O[C@H]2C)c(N)c1=O (I: [aThr][dV]P[Sar][NMeV] / II: [aThr][dV]P[Sar][NMeV]; ester I:1-I:C, II:1-II:C; linker I:N-II:N via Actinocin(9to1))",0.49% (active)
12,CN1CCN(c2ccc3nc(-c4ccc5nc(-c6ccc(O)cc6)[nH]c5c4)[nH]c3c2)CC1,50.2% (inactive)
